Values joined by “and” are separate entries in the source; they are usually repeats but may differ in a detail not shown here. Identical values can stand only once. The panel holds about 83,000 compounds, 20% with a hit somewhere; the sample as a whole holds those more often.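 Cells were grown in 96-well plates and exposed to the test compound at a single concentration for 48 hours; results are reported as percent growth, with values below 10 considered active.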 Values without a mark were called inactive. Active and inactive are the calls of the source.
system: MDA-MB-468 breast; test: NCI-60 one-dose screen, 48 h (100 = growth as untreated, 0 = no growth, -100 = all killed); details: 10 µM unless noted

O=C1CN2CCC1CC2 and CC12CCC(=O)C=C1C(O)CC1C2CCC2(C)C(O)CCC12 (stereo not given) are the same in growth: 104% for the first, 104% for the second.

Compared with Cc1cc(NC(=O)NCc2ccc(N3C(N)=NC(N)=NC3(C)C)cc2)ccc1S(=O)(=O)F, Cc1nc2ccccc2c(=O)n1-c1ccccc1F is higher in growth: 63.3% for the first, 105% for the second.

Compared with O=C(c1cccc(O)c1O)c1cn(Cc2ccc(F)cc2)c2cccc(O)c12, Fc1ccc(C2=NN(c3ccccc3)C(c3sc(N(CCCl)CCCl)nc3Cl)C2)cc1 (stereo not given) is higher in growth: 27% for the first, 81.4% for the second.

Going from O=c1[nH]c2ccc([N+](=O)[O-])cc2c(=O)o1 to O=[N+]([O-])c1ccc(P(=O)(O)O)cc1, the growth falls from 108% to 102%.

First: COC1OC(CO)C(O)C(O)[CH]1[Hg][O]C(C)=O (stereo not given)
Second: CO[C@@H]([CH2][Hg][O]C(=O)c1ccccc1)[C@@H]([CH2][Hg][O]C(=O)c1ccccc1)OC
The growth of the first is lower: 72.2% for the first, 94% for the second.

Compared with CCCCCN(CCCCC)CC(O)c1ccc(C)c(Cl)c1 (stereo not given), C/C(=N/OC(=O)N(C)C)c1cc(Cl)ccc1Cl is higher in growth: 99.9% for the first, 102% for the second.

First: O=C(CBr)OCCOC(=O)CBr
Second: O=C(O)c1[nH]c(=O)[nH]c(=O)c1F
The growth of the first is lower: 32.8% for the first, 107% for the second.

Going from COC(=O)CC12CC(NC(=O)c3csc([C@@H](C[C@H](C(C)C)N(C)C(=O)[C@@H](NC(=O)[C@H]4CCCCN4C)C(C)C)OC(C)=O)n3)(C1)C2 to COC(=O)C1CCC(NC(=O)c2csc([C@@H](C[C@H](C(C)C)N(C)C(=O)[C@@H](NC(=O)[C@H]3CCCCN3C)C(C)C)OC(C)=O)n2)CC1 (stereo not given in full), the growth falls from 38.6% to 27.9%.

First: CCC(CO)NC1CCCCC1 (stereo not given)
Second: CC(=O)O[C@H](C[C@H](C(C)C)N(C)C(=O)[C@@H](NC(=O)[C@H]1CCCCN1C)C(C)C)c1nc(C(=O)N[C@@H](Cc2ccccc2)C[C@H](C)C(=O)O)c(C(C)C)s1
The growth of the first is higher: 73.6% for the first, 19.8% for the second.

Going from C=CC[n+]1ccc(-c2cc[n+](CC=C)cc2)cc1 to O=C(O)C1(Br)CC12c1ccccc1-c1ccccc12 (stereo not given), the growth rises from 66.6% to 98.7%.

First: N#CCc1ccccc1
Second: c1ccc(Nc2nc(-c3ccccc3)c[se]2)cc1
The growth of the first is higher: 101% for the first, 49.8% for the second.

First: C/C1=C/C(=O)O[C@@H]2C[C@@H](CC[C@H](C)/C=C\C=C\CC1)O[C@@](OCCc1ccccc1)([C@@H]1CSC(=O)N1)C2
Second: O=C1Nc2ccccc2C2c3cccn3-c3ccccc3CN12 (stereo not given)
The growth of the first is lower: 12.2% for the first, 30.5% for the second.

Compared with O=C(Nc1ccc(O)cc1)C(Cl)(Cl)Cl, CCC(CC)(c1ccccc1)C(OC(N)=O)c1ccccc1 (stereo not given) is lower in growth: 95.2% for the first, 75.8% for the second.

First: N#CCN(CC#N)[N+](=O)[O-]
Second: n1nc(-c2nonc2-c2nn[nH]n2)n[nH]1
The growth of the first is higher: 112% for the first, 101% for the second.

First: COc1ccc(/C=C\c2cc(OC)c(OC)c(OC)c2)cc1NC(=O)/C=C/c1cc(OC)c(OC)c(OC)c1
Second: COc1cc(/C=C\c2cc(OC)c(OC)c(OC)c2)cc(NS(=O)(=O)c2cccc(Cl)c2)c1OC
The growth of the first is lower: 16.5% for the first, 47% for the second.

For CC(=O)OC[C@]1(C)C=C2C(=O)[C@](C)(O)C3(CC3)C(C)=C2[C@H]1OC(=O)N(C)CCN(C)C(=O)OC(C)(C)C, the growth was -62.5% (active).
CCOC(=O)C(Cc1ccc(N(CCCl)CCCl)cc1)NC(=O)C(CC(C)C)NC(C)=O (stereo not given) was tested, and the growth was -45.6% (active).
In the case of COc1ccc(/C=C\[N+](=O)[O-])cc1OC, the growth is reported as 53.6% and 11.6%.
In the case of COC1[C@@H]2C[C@H]3C(C)(C)O[C@@](C/C=C(/C)C(=O)O)(C2=O)[C@]32Oc3c(CC=C(C)C)c4c(c(O)c3C(=O)[C@H]12)C=CC(C)(C)O4 (stereo not given in full), the growth is reported as -65.2% (active).
In the case of C=CC[PH+](c1ccccc1)c1ccccc1.C=CC[PH+](c1ccccc1)c1ccccc1.[Pt+2].[S-]c1ncccn1.[S-]c1ncccn1, the growth is reported as -5.58% (active).
With COc1ccc(/C=C\c2cc(OC)c(OC)c(OC)c2)c(NS(=O)(=O)c2ccc(Cl)cc2)c1O the growth was 9.56% (active).
C[C@]12CCC3[C@@H](C[C@@H]4SC(Nc5ccccc5)=N[C@@]45CC(=O)CC[C@]35C)[C@@H]1CCC2=O (stereo not given in full) was tested, and the growth was -26.8% (active).
In the case of CC(=O)O[C@H]1C(=O)[C@@]2(C)[C@H]([C@H](OC(=O)c3ccccc3)[C@]3(O)C[C@H](OC(=O)[C@H](OC(=O)OC[C@@H]4COC(C)(C)O4)[C@@H](NC(=O)c4ccccc4)c4ccccc4)C(C)=C1C3(C)C)[C@]1(OC(C)=O)CO[C@@H]1C[C@@H]2O, the growth is reported as -7.94% (active).
C=CC[Se]C(=O)c1ccccc1OC(C)=O was tested, and the growth was -16.6% (active).
For O=C1C(=O)c2ccccc2-c2ccccc21, the growth was -85.6% (active).
